FLuc counter: qHTS profiling assay for firefly luciferase inhibitor/activator using purifed enzyme and Km concentrations of substrates (counterscreen for miR-21 project); Luciferin 4-monooxygenase (Photinus pyralis), P08659; purified FLuc, Km substrates, luminescence inhibition; Potency, µM (titrated, usually from 57.5 µM), actives largely listed as inhibitors; 6.9% of 360,000 active; AID 588342, 2011; note: nearly all actives have a fitted effect of over 55% in size
Target sequence (P08659 whole entry, looked up): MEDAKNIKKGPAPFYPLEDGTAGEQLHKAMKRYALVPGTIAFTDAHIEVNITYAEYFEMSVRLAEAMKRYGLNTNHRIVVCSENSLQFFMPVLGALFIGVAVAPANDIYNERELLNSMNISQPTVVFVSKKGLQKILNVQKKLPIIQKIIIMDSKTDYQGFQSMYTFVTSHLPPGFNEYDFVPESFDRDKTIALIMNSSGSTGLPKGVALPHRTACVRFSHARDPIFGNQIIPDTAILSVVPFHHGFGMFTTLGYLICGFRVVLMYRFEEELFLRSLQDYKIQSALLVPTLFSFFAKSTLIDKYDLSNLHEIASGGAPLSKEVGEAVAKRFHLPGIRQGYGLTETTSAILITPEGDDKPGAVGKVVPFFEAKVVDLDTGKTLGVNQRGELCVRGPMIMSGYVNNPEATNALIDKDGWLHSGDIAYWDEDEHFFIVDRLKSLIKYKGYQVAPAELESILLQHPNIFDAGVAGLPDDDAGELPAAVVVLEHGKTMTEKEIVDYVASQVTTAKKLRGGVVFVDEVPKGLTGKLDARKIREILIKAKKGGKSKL
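Purified P. pyralis luciferase, 10 nM final, with Km-level 10 uM D-luciferin and 10 uM ATP in 50 mM Tris acetate pH 7.5, 10 mM Mg acetate, 0.01% Tween-20, 0.05% BSA; 6-point qHTS titration about 60 µM downward; luminescence read.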
NPC1 promoter act: qHTS Assay for NPC1 Promoter Activators. Huh7 NPC1 promoter luciferase reporter, 24 h. Potency, µM (doses to about 9.22 µM), actives largely listed as activators. 2.4% of 320,000 active; note: nearly all actives have a fitted effect of over 60% in size
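Luminescence from an NPC1 promoter-driven luciferase reporter in stably transfected Huh7 cells was measured after 24 h compound treatment at 37 °C, followed by 10 min ambient incubation with luciferase detection reagent.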
Rab9 promoter act: qHTS Assay for Rab9 Promoter Activators | Huh7 Rab9 promoter-luciferase reporter, luminescence, 24 h | Potency, µM (doses to about 9.22 µM), hits mostly activators | 2.8% of 320,000 active | AID 485297, 2010; note: nearly all actives have a fitted effect of over 60% in size
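Huh7 cells stably carrying Rab9 promoter–luciferase reporter, plated 1500 cells/well, compound added after 2 h and incubated 24 h at 37 °C; luciferase luminescence then read after 10 min with detection reagent.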
SMN2 splice enh: qHTS Assay for Enhancers of SMN2 Splice Variant Expression; HEK293 SMN2-luciferase splicing reporter, luminescence, 30-36 h; 2.8% of 210,000 active; Potency, µM (series often up to 46.1 µM), usual class: activators; AID 1458, 2008; note: nearly all actives have a fitted effect of over 55% in size
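HEK293 cells carry an SMN2 […]–luciferase reporter in which exon 7 inclusion puts luciferase in frame. Cells were plated 10-12 h before compound addition, then incubated 30-36 h at 37C. ONE-Glo luminescence was read; sodium butyrate at 4.5 mM final served as control.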
ELG1 genotox: qHTS screen for small molecules that induce genotoxicity in human embryonic kidney (HEK293T) cells expressing luciferase-tagged ELG1. HEK293T ELG1-luciferase reporter, luminescence, 16 h. Potency, µM (series often up to 46 µM), hits mostly activators. 1.3% of 330,000 active. AID 504466, 2011; note: nearly all actives have a fitted effect of over 60% in size
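ELG1-luciferase HEK293T cells, 2,000/well; compound pinned in; 16 hr, 37 °C, 5% CO2; ONE-Glo, 30 min RT; luminescence on CCD imager.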
ELG1 DNA repair: qHTS screen for small molecules that inhibit ELG1-dependent DNA repair in human embryonic kidney (HEK293T) cells expressing luciferase-tagged ELG1 | HEK293T ELG1-luciferase reporter, luminescence, 16 h; DNA damage induced by 5-fluorouridine | Potency, µM (highest dose often 46.1 µM), most hits filed as inhibitors | 2.3% of 330,000 active | AID 504467, 2011; note: nearly all actives have a fitted effect of over 55% in size
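Luminescence from the luciferase reporter, measured 30 min after ONE-Glo reagent at room temperature, was the read-out. Beforehand, 2,000 cells per well were exposed for 16 hr at 37 °C to 5-fluorouridine together with compound or vehicle.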
Hits are given with their value; i = inactive; ? = inconclusive; nt = not tested or not shown; [ ] = dose if it differs, or a comment. In the library only some 9.4% were active in any assay of this set; here they are far more common. Calls come from the whole dose curve; as a rule, active = well fitted curve in the direction sought with a large enough effect; inconclusive = small, poorly fitted or top-dose-only effect, or another doubt; inactive = no such curve, though single readings can be large; an effect the other way counts as inactive or inconclusive.

SMILES	FLuc counter	NPC1 promoter act	Rab9 promoter act	SMN2 splice enh	ELG1 genotox	ELG1 DNA repair
COCCCn1c(C)cc(C(=O)COC(=O)C23CC4CC(CC(O)(C4)C2)C3)c1C	?	?	0.63µM	nt	?	?
OCC1CCCN(C(=S)Nc2ccc(OC(F)F)cc2)C1 (centres undefined)	17µM	i	i	nt	?	?
Cc1ccc2onc(CNC(=O)N3CCN(c4cccc(C)c4C)CC3)c2c1	i	nt	nt	nt	nt	nt
COc1cc(/C=C2\SC(=S)N(N3CCOCC3)C2=O)ccc1O	i	i	i	nt	i	?
Cc1ccc2c(=O)cc(C(=O)Nc3sc4c(c3C(=O)NCC3CCCO3)CCC4)oc2c1 (centres undefined)	i	nt	nt	i	nt	nt
O=C(c1ccc2c(c1)N(Cc1c(F)cccc1Cl)C(=O)c1ccccc1S2)N1CCOCC1	i	nt	nt	i	nt	nt
O=C(CCCCCNc1nc(=S)[nH]c2ccccc12)NCCc1ccc(Cl)cc1	i	i	i	i	i	i
Cc1ccc(/C=C/c2onc(C)c2S(=O)(=O)N2CCC(C(=O)Nc3cccc(C#N)c3)CC2)cc1	i	nt	nt	nt	nt	nt
Cc1ccc2oc(-c3cccc(NC(=O)c4ccc(Br)o4)c3C)nc2c1	7.57µM	i	i	i	i	?
Clc1ccc(-c2nnc(CSc3nnc(-c4cccs4)n3Cc3ccccc3)o2)cc1	i	i	i	i	i	i
CCc1cccc(NC(=O)Cn2c(=O)n(Cc3ccccc3)c(=O)c3c(C)c(C(=O)N(C)C)sc32)c1	i	nt	nt	nt	nt	nt
CCOc1ccccc1/C=N/Nc1ccccc1[N+](=O)[O-]	?	?	3.5µM	nt	i	?
Cc1cc(C)nc(Nc2n[nH]c(-c3ccc(N)cc3)n2)n1	9.5µM	1.6µM	3.5µM	?	7.3µM	?
Cc1ccc(C2=N/C(=C/N3CCOCC3)C(=O)O2)cc1	12µM	?	3.5µM	11µM	16µM	?
Cc1ccc(N2NC(C)(c3cccs3)NC2=S)cc1 (centres undefined)	9.5µM	4.5µM	3.5µM	i	?	?
Cc1ccc(CN2CCN(C3CCN(C(=O)c4ccc(C)cc4)CC3)C(=O)C2=O)cc1	i	nt	nt	nt	nt	nt
Cn1cc(Cl)cc(C(=O)Nc2ccccc2)c1=O	?	i	?	nt	?	?
COc1ccccc1NS(=O)(=O)c1cc(NC(=O)c2ccc(Cl)nc2)ccc1Cl	i	i	i	i	i	13µM
Cc1ccc(NC(=O)CN(C)S(=O)(=O)c2cccs2)c(Br)c1	24µM	i	i	nt	i	?
COC(=O)c1ccc2[nH]c(CO)c(-c3ccccc3)c2c1	i	i	i	nt	i	?
COc1ccc(-c2coc3c(OC)c(OC)cc(O)c3c2=O)cc1	nt	nt	nt	i	nt	nt
Cc1ccc(-c2cc(C(=O)Nc3cc(C)ccc3C)[nH]n2)c(O)c1	i	i	?	i	i	?
O=[N+]([O-])c1ccccc1OCCCOc1cccc2cccnc12	6.7µM	?	?	nt	?	?
CCc1cccc(NC(=O)C(c2ccccc2)N2Cc3ccccc3C2=O)c1 (centres undefined)	i	nt	nt	nt	nt	nt
CCN(CC(=O)Nc1ccc(NC(C)=O)cc1)C(=O)CCCOc1ccc(C(C)(C)C)cc1	15.1µM	i	i	nt	?	?
SMILES	FLuc counter	NPC1 promoter act	Rab9 promoter act	SMN2 splice enh	ELG1 genotox	ELG1 DNA repair
O=C(/C=C/c1ccco1)Nc1cccc(S(=O)(=O)N2CCOCC2)c1	17µM	i	?	i	i	i
CC1CCCN(c2nc3ccsc3c(=O)s2)C1 (centres undefined)	15µM	?	?	22µM	13µM	?
CCOC(=O)c1sc2nc3n(c(=O)c2c1C)CCCCC3	15µM	?	?	i	?	?
Cc1cccc(C)c1OCC(=O)Nn1c(COc2ccccc2)nc2ccccc2c1=O	?	i	i	i	i	?
FC(F)(F)c1cccc(Cn2c3[n+](c4ccc(C(F)(F)F)cc42)CCCCC3)c1	i	i	i	i	i	?
Cn1ccsc1=NC(=O)c1ccc(S(C)(=O)=O)c([N+](=O)[O-])c1	4.8µM	?	i	nt	i	?
COC(=O)c1cccc(NC(=O)CSc2nnc(COc3ccc(C#N)cc3)n2-c2ccccc2)c1	i	i	i	i	i	?
C/C=C\C(=O)Nc1cccc(C2=NOC3(C2)C[C@@H](C(N)=O)N(C(=O)C2(C)CC2)C3)c1 (some centres undefined)	i	i	i	nt	i	i
Cc1ccccc1C(=O)N/N=C/c1cccc2ccccc12	5.4µM	i	i[1.84 µM]	nt	i	?
C=CCn1c(C)cc(-c2csc(NCC)n2)c1C	15µM	i	i	nt	i	?
O=C(NCc1cccs1)C1CCN(c2ccc(S(=O)(=O)N3CCOCC3)cc2Cl)CC1	i	i	i	i	i	18µM
CCOC(=O)c1[nH]c2ccccc2c1NC(=O)c1cc(OCC)c(OCC)c(OCC)c1	i	nt	nt	i	nt	nt
CNC(=O)C1CCC(Cn2c(=O)c3sccc3n(Cc3ccccc3)c2=O)CC1 (centres undefined)	i	nt	nt	nt	nt	nt
N#Cc1cc(NC(=O)c2ccc(F)cc2)c(=O)n2c1[nH]c1ccccc12	?	i	i	i	i	6.51µM
Cc1cccc2nc(-c3cccc(NC(=O)Cc4ccccc4)c3)cn12	11µM	i	i	i	i	?
CC(C)c1ccc(CNCCSc2nnnn2-c2ccccc2)cc1	i	nt	nt	i	nt	nt
O=C(Nc1ccccn1)c1ccc2ccccc2n1	0.953µM	?	4.47µM	11.2µM	?	?
COc1ccccc1CC(=O)Nc1cc(OC)c(NC(=O)c2ccccc2)cc1OC	i	i	i	nt	i	16µM
Cc1ccc(NC(=O)/C=C/c2ccco2)nc1	6.01µM	?	i	14.1µM	4.11µM	?
Cc1cc(NC(=O)CSc2nc(-c3cccc(F)c3)nc3c2c(=O)n(C)c(=O)n3C)no1	i	nt	nt	nt	nt	nt
COC(=O)C1=C(C(=O)OC)[C@@H]2N(Cc3ccccc3)c3ccccc3[C@@]23C[C@@H](C(=O)OC)N(S(=O)(=O)c2ccc4c(c2)OCCN4C)C3=N1	nt	nt	nt	i[9.22 µM]	nt	nt
O=C(O)CCC(=O)c1ccc[nH]1	nt	nt	nt	i[9.22 µM]	nt	nt
C=C1C2c3ccccc3C(CC2(C)O[Si](C)(C)C)N1C(=O)OC (centres undefined)	nt	nt	nt	i[9.22 µM]	nt	nt
CCN(C(=O)Cc1ccccc1OC)c1nnc(-c2ccncc2)s1	i	i	i	i	i	?
NC(=O)COC(=O)c1sc2ccccc2c1Cl	?	i	i	i	i	?
SMILES	FLuc counter	NPC1 promoter act	Rab9 promoter act	SMN2 splice enh	ELG1 genotox	ELG1 DNA repair
COc1ccc(-n2nc(C(=O)NCC(=O)N3CCCC3)c3ccccc3c2=O)c(OC)c1	13µM	i	i	nt	i	i
COc1ccc(C(=O)Nc2ccc(NC(=O)c3ccccn3)cn2)cc1	?	i	i	nt	i	?
Cc1cc(C)c(NC(=O)CSc2nc3nc(C)cc(C)n3n2)c(C)c1	i	nt	nt	i	nt	nt
CCOc1cc(/C=C2\SC(=S)N(NC(=O)c3cccnc3)C2=O)ccc1O	27µM	i	i	i	i	i
CCOC(=O)N1CCC(N2CCCC(C(=O)c3cc(C)c(OC)c(C)c3)C2)CC1 (centres undefined)	i	i	i	nt	i	?
CC1CCN(c2nc3ccc(C(=O)NCc4ccccc4)cc3s2)CC1	12µM	nt	nt	i	nt	nt
